The inhibition is the relative decrease from the control value, in per cent.

For seven molecules, inhibition results are on record in ChEMBL document CHEMBL1961873, “Compounds: GSK PKIS; Assays: Nanosyn kinase panel” (2012).

Test [1] deals with T1, Aurora kinase A (Homo sapiens) (UniProt O14965).
T1 sequence (whole entry): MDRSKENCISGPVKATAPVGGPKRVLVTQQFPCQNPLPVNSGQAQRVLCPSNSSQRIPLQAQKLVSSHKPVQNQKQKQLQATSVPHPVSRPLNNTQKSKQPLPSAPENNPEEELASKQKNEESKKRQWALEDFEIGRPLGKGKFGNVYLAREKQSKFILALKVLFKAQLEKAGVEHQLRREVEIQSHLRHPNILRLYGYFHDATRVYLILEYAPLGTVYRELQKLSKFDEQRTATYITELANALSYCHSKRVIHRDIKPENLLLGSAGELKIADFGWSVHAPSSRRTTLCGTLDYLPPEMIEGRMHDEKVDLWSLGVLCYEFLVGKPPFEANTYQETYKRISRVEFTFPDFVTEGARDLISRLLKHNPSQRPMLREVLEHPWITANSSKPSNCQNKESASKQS
The following applies: at 1 µM.

Test [2] addresses Aurora kinase B (Homo sapiens) (UniProt Q96GD4). The following applies: at 0.1 µM.
For test [3] the target is unchanged. The note with it: at 1 µM.
The target of test [4] is T2, Aurora kinase C (Homo sapiens) (UniProt Q9UQB9).
T2 sequence (whole entry): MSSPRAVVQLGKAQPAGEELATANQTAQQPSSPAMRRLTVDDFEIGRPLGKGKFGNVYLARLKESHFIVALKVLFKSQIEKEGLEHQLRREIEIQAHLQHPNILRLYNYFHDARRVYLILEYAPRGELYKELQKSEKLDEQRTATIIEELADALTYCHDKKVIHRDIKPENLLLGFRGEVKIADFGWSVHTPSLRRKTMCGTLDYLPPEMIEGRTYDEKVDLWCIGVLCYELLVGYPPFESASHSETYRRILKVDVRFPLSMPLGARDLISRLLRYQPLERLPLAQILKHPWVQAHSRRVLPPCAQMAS
The following applies: at 0.1 µM.

Test [5] addresses T2, Aurora kinase C (Homo sapiens). The following applies: at 1 µM.
For test [6], the target named is Serine/threonine-protein kinase 10 (Homo sapiens) (UniProt O94804). The note with it: at 0.1 µM.
Chain of Serine/threonine-protein kinase 10 (Homo sapiens) (O94804 whole entry, looked up): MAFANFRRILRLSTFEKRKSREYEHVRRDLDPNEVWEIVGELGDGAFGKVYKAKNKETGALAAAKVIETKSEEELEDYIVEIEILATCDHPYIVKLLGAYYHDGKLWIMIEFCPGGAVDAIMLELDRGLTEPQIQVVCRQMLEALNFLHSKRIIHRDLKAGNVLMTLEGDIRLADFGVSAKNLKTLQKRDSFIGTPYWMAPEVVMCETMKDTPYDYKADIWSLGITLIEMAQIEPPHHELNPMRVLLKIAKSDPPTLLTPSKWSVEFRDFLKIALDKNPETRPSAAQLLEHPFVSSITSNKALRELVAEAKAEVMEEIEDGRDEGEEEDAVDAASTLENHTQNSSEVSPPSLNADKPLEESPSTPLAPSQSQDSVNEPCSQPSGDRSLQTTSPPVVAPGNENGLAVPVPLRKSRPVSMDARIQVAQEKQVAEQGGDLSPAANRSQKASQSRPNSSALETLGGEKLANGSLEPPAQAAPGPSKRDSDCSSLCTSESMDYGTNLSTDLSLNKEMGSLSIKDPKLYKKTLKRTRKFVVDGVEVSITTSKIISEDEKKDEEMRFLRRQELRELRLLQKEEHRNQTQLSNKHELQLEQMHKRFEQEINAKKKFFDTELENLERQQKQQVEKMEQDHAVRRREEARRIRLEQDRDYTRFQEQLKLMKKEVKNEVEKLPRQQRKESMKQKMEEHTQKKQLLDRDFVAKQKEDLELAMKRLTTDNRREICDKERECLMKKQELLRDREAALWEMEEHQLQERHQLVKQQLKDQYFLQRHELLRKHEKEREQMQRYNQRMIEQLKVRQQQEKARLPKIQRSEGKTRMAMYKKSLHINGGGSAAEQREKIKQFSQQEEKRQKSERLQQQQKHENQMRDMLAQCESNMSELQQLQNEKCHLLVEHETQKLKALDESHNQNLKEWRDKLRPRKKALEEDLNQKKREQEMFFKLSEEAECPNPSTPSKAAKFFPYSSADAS
Test [7] shares this target. The following applies: at 1 µM.
Test [8] addresses T3, Mitogen-activated protein kinase kinase kinase kinase 2 (Homo sapiens) (UniProt Q12851).
T3 sequence (whole entry): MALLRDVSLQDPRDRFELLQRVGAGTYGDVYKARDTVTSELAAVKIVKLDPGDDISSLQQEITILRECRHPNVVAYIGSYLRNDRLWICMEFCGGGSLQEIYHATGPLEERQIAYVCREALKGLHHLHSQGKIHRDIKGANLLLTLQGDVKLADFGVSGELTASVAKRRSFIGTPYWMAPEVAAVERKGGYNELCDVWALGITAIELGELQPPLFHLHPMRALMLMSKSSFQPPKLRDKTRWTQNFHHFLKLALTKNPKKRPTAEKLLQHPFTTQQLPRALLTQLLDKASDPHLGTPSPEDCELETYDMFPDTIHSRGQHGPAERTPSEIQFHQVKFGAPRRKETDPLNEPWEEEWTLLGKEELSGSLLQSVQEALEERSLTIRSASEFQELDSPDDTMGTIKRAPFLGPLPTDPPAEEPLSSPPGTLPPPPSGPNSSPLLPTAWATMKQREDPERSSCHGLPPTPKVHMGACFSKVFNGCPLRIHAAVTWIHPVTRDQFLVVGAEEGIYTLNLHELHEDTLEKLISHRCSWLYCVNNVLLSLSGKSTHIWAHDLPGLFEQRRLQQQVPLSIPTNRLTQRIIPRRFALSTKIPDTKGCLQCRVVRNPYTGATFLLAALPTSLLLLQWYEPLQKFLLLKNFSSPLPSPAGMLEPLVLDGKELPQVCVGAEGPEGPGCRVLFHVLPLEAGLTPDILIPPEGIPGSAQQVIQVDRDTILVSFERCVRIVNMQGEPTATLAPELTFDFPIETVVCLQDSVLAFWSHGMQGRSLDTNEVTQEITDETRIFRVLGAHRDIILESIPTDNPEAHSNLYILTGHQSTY
The following applies: at 0.1 µM.

Test [9] addresses T3, Mitogen-activated protein kinase kinase kinase kinase 2 (Homo sapiens). The note with it: at 1 µM.
Test [10] deals with Mitogen-activated protein kinase kinase kinase kinase 4 (Homo sapiens) (UniProt O95819). The note with it: at 0.1 µM.
Chain of Mitogen-activated protein kinase kinase kinase kinase 4 (Homo sapiens) (O95819 2-1239 limits assumed): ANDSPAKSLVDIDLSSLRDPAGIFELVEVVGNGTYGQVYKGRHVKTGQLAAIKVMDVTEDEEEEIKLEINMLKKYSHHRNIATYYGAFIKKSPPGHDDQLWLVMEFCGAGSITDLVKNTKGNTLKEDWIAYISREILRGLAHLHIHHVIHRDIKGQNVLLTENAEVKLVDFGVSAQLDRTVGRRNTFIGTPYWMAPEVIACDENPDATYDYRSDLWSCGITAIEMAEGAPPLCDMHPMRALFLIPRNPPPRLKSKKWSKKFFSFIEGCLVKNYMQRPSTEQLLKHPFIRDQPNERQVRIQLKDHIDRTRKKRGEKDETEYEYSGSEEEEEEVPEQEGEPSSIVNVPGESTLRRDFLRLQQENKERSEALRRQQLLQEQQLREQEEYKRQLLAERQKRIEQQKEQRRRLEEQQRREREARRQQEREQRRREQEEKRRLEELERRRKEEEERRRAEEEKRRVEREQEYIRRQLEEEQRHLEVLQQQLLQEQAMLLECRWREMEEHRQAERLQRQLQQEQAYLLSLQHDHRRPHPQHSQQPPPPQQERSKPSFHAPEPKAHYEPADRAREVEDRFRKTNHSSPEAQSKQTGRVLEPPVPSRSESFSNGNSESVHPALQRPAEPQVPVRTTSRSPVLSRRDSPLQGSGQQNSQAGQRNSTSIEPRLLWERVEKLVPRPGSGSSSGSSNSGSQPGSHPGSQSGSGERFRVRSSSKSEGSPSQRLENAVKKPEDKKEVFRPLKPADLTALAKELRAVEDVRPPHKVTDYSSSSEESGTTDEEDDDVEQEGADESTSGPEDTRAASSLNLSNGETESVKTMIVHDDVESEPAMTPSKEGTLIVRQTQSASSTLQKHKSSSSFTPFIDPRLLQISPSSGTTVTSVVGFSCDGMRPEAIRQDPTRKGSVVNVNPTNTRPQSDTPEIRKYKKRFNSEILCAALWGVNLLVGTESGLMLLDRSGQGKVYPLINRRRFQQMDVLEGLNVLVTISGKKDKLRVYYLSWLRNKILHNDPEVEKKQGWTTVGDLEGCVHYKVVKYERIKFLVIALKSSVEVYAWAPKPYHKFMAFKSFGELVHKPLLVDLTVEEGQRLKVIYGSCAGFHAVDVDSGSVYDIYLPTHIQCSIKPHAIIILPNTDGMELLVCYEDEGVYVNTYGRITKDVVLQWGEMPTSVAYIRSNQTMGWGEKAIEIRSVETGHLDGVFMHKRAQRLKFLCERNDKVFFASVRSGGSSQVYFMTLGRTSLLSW
Test [11] has the same target. The note with it: at 1 µM.
Test [12] concerns the target Dual specificity mitogen-activated protein kinase kinase 1 (Homo sapiens) (UniProt Q02750). The note with it: at 0.1 µM.
For test [13] the target is unchanged. The following applies: at 1 µM.
For test [14], the target named is Misshapen-like kinase 1 (Homo sapiens) (UniProt Q8N4C8). The note with it: at 0.1 µM.
Chain of Misshapen-like kinase 1 (Homo sapiens) (Q8N4C8 whole entry, looked up): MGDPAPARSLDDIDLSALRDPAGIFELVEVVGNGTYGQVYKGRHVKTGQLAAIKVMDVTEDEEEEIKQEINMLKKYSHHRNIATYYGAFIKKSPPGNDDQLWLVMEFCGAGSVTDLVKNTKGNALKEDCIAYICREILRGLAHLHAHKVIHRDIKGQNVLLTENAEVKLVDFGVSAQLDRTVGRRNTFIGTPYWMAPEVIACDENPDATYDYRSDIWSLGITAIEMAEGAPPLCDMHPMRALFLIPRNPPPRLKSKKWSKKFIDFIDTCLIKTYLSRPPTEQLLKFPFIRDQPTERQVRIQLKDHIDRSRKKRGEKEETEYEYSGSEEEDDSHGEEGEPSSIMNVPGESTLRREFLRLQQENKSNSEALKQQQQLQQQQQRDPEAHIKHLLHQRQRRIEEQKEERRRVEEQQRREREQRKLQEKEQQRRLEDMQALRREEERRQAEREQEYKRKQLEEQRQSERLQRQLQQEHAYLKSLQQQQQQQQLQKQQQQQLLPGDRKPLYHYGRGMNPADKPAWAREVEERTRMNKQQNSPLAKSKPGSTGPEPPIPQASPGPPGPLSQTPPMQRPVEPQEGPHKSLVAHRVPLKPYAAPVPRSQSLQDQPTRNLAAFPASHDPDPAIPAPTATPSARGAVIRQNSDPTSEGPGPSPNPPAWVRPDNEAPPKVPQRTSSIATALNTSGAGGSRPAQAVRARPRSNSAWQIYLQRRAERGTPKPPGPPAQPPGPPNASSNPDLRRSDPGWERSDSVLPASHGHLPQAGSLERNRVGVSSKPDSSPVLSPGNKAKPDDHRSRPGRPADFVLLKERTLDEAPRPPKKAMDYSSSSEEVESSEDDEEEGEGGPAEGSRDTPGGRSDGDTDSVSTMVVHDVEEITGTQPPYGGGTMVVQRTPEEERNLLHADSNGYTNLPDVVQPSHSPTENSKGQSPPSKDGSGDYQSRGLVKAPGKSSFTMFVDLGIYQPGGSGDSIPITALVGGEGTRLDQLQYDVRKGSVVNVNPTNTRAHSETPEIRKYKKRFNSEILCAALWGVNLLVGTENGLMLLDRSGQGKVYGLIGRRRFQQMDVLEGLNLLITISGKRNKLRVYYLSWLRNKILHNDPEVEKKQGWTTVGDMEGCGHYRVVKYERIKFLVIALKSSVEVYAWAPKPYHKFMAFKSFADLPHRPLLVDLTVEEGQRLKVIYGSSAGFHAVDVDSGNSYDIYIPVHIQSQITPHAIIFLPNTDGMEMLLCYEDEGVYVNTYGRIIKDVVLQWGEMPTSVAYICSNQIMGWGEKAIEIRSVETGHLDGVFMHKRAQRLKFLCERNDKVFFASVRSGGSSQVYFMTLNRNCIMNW
For test [15] the target is unchanged. The note with it: at 1 µM.
Test [16] addresses T4, Serine/threonine-protein kinase 4 (Homo sapiens) (UniProt Q13043).
T4 sequence (whole entry): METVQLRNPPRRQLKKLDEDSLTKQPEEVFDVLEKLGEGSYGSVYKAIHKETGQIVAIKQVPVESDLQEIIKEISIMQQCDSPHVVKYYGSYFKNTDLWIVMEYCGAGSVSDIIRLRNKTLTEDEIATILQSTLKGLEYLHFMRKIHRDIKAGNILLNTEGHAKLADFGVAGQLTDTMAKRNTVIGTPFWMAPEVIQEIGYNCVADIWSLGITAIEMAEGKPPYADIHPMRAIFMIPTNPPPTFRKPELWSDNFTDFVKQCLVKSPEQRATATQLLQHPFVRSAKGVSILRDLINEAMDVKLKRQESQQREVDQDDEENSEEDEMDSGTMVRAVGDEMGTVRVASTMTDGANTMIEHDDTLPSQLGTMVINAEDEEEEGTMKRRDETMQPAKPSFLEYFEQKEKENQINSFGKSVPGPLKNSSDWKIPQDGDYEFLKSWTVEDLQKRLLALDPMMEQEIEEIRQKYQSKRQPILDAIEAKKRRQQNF
The following applies: at 0.1 µM.

Test [17] addresses T4, Serine/threonine-protein kinase 4 (Homo sapiens). The following applies: at 1 µM.
Test [18] has as its target T5, Serine/threonine-protein kinase 3 (Homo sapiens) (UniProt Q13188).
T5 sequence (whole entry): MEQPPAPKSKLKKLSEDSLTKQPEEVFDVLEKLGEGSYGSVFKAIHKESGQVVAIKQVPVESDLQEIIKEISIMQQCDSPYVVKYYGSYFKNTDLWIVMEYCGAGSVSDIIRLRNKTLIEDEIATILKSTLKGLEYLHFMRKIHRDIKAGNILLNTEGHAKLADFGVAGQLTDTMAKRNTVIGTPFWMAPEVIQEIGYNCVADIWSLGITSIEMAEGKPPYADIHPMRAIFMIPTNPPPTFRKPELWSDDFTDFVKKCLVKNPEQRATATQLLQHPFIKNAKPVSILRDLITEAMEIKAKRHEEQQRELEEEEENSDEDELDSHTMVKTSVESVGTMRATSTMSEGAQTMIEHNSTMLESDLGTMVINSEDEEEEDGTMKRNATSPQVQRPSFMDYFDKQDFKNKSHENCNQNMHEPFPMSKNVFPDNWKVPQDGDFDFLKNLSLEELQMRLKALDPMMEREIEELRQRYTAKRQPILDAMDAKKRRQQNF
The note with it: at 0.1 µM.

In test [19] the target is T5, Serine/threonine-protein kinase 3 (Homo sapiens). The following applies: at 1 µM.
The target in test [20] is Serine/threonine-protein kinase 26 (Homo sapiens) (UniProt Q9P289). The following applies: at 0.1 µM.
Chain of Serine/threonine-protein kinase 26 (Homo sapiens) (Q9P289 2-416 limits assumed): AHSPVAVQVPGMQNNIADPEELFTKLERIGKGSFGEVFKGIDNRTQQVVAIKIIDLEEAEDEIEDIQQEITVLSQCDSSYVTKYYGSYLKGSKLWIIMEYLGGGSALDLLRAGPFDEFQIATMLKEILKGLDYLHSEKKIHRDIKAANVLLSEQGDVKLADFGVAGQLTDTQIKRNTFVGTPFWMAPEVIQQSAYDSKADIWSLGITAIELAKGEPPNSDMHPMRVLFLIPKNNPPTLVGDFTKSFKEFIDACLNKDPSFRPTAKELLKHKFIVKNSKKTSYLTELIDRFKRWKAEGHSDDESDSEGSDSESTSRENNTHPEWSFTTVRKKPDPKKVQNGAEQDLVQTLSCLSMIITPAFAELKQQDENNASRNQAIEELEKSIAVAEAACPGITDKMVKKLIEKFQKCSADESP

Chain of Aurora kinase B (Homo sapiens) (Q96GD4 whole entry): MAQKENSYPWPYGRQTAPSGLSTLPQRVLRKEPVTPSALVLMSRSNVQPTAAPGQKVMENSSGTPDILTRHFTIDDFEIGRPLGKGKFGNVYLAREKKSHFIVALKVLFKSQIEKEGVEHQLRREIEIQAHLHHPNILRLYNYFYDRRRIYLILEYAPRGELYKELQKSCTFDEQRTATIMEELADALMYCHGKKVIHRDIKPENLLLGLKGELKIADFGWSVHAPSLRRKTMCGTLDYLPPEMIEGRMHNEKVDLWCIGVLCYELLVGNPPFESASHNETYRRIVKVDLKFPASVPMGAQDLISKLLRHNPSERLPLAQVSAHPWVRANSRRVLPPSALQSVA
Chain of Dual specificity mitogen-activated protein kinase kinase 1 (Homo sapiens) (Q02750 whole entry): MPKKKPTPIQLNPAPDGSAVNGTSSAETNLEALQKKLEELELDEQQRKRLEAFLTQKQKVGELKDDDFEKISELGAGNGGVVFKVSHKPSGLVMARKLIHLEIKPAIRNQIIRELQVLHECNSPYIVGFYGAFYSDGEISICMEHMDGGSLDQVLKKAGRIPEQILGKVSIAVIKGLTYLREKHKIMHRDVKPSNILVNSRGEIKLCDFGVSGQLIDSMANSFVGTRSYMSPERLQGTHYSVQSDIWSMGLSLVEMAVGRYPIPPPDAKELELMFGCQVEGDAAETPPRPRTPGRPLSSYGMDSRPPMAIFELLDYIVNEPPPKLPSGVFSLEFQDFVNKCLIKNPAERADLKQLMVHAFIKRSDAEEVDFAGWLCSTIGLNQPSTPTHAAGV

In the case of `Nc1nccc(-c2c(-c3ccc(F)cc3)nn3cc(C(F)(F)F)ccc23)n1`, the inhibition in test [1] is 1.39%; in [2], 1.38%; in test [3], 0.7%; in test [4] it was 1.04%; in [5] it was 0.73%; in test [6] it was -0.92%. The inhibition in test [7] is 3.24%; in test [8] it was 2.23%; in test [9] it was 1.52%; in test [10], -0.02%; in test [11], 2.37%; in [12] it was 1.8%. Moreover, the inhibition in test [13] is 0.93%; in [14], 1.74%; in [15] it was 1.52%; in test [16], 0.23%; in test [17] it was -0.05%; in test [18], -0.79%. The inhibition in test [19] was -0.81%; in test [20], 0.43%.
In the case of `NS(=O)(=O)c1cccc(Nc2cc(-c3ccc(F)cc3)n[nH]2)c1`, the inhibition amounted to 8.81% in test [1]; 3.89% in test [2]; 3.74% in test [3]; 0.7% in test [4]; 0.46% in test [5]; 4.31% in test [6]. The inhibition in [7] came to 16.5%; in [8] it was 1.41%; in test [9], 4.93%; in test [10], 16.9%; in [11], 69.9%; in test [12], 5.05%. In addition, the inhibition was 3.82% in test [13]; 14.6% in test [14]; 59.5% in test [15]; 8.09% in test [16]; 16.1% in test [17]; 7.41% in [18]. The inhibition in test [19] is 13.4%; in [20] it was -0.02%.
For the molecule `Cc1cc(Cl)cc2c1NC(=O)C2=NNc1ccc(S(N)(=O)=O)cc1`, the inhibition in [1] is 4.36%; in test [2] it was 4.55%; in test [3] it was 6.64%; in test [4], 2.52%; in test [5], -3.99%; in test [6], 1.5%. Also, the inhibition in test [7] stood at 7.34%; in test [8] it was 1%; in [9], 0.54%; in test [10], 12.7%; in test [11], 56.5%; in test [12], 3.39%. The inhibition in test [13] worked out at 2.09%; in [14], 10%; in test [15], 42.5%; in test [16], 4.01%; in test [17] it was 7.11%; in test [18] it was 3.69%. In addition, the inhibition in [19] stood at 6.48%; in test [20], 0.59%.
For `CN(c1ccc(NC(=O)Nc2ccc(OC(F)(F)F)cc2)cc1)c1ccnc(Nc2cccc(S(N)(=O)=O)c2)n1`, the inhibition in [1] stood at 76.8%; in [2], 63.9%; in test [3], 79%; in test [4], 30.7%; in test [5], 96.5%; in test [6], 26%. Moreover, the inhibition in [7] was 70.4%; in test [8] it was 18.4%; in test [9], 69.5%; in [10], 24.4%; in test [11] it was 85.1%; in [12] it was 3.84%. For the same molecule, the inhibition in test [13] was 13.7%; in test [14], 24.3%; in test [15] it was 80.3%; in [16], 2.75%; in [17], 9.45%; in [18], 4.46%. The inhibition in test [19] is 6.49%; in [20], -1.04%.
Turning to `Cc1ccc2c(-c3ccnc(Nc4cccc(C(F)(F)F)c4)n3)c(-c3ccccc3)nn2n1`, the inhibition in [1] stood at 6.06%; in test [2] it was 5.03%; in test [3], 7.6%; in test [4], 3.89%; in test [5], 9.67%; in test [6], 8.49%. Besides, the inhibition in [7] was 11.5%; in test [8] it was -0.05%; in test [9] it was 9.38%; in test [10] it was 7.07%; in test [11] it was 46.8%; in test [12], 5.35%. Also, the inhibition in [13] is 7.59%; in [14], 8.79%; in [15], 38.2%; in test [16], 3.51%; in [17] it was 7.31%; in [18], 5.68%. For the same molecule, the inhibition in test [19] is 6.69%; in test [20] it was 0.2%.
Consider `c1ccc(Nc2ncc(-c3ccccc3)o2)cc1`, for which the inhibition came to 15.2% in test [1]; 3.84% in [2]; 10.3% in test [3]; 0.81% in test [4]; 16% in test [5]; 3.84% in [6]. Besides, the inhibition came out at 9.44% in [7]; 1.03% in test [8]; 5.7% in test [9]; 5.9% in test [10]; 25.9% in test [11]; 5.07% in test [12]. Also, the inhibition in test [13] was found to be 4.19%; in test [14], 6.17%; in test [15], 19%; in [16], 2.36%; in test [17], 4.87%; in test [18], 4.89%. Besides, the figures for the inhibition in [19] and in test [20] were 6.36% and -1.38%, respectively.
In the case of `CCCN1CCCC(c2ccc(Nc3nc(Nc4cc(F)ccc4C(N)=O)c4cc[nH]c4n3)c(OC)c2)C1` (stereo not given), the inhibition was 7.44% in test [1]; -0.78% in test [2]; 3.45% in [3]; -0.09% in [4]; 5.81% in test [5]; 7.27% in test [6]. Besides, the inhibition in [7] came to 24.8%; in test [8], 9.87%; in test [9] it was 48.9%; in test [10], 38.3%; in test [11], 80.8%; in test [12] it was 9.59%. Besides, the inhibition in test [13] worked out at 33.4%; in test [14], 28.3%; in test [15], 71.7%; in [16] it was 10.2%; in test [17], 41%; in test [18] it was 6.09%. The inhibition in test [19] is 10.6%; in test [20], -1.66%.
